Assay results from publication PMC4336329 (PLoS ONE, 2015).
Hit rate of the full screen: of about 310,000 compounds, about 14,000 (4.5%) showed an effect of 50% or more. The effect is printed as a negative number. The list comes from a sample in which strong results are over-represented; it also holds similar structures and randomly drawn compounds.

Target: human ether-à-go-go-related gene (hERG) potassium channel (human, UniProt Q12809)
Experiment: primary screen, population patch clamp on CHO cells stably expressing hERG; higher = less effect of the substance
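Further: peak tail current of the secondary pulse compared with the same well before compound.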

Sequence of human ether-à-go-go-related gene (hERG) potassium channel (Q12809 whole entry, looked up): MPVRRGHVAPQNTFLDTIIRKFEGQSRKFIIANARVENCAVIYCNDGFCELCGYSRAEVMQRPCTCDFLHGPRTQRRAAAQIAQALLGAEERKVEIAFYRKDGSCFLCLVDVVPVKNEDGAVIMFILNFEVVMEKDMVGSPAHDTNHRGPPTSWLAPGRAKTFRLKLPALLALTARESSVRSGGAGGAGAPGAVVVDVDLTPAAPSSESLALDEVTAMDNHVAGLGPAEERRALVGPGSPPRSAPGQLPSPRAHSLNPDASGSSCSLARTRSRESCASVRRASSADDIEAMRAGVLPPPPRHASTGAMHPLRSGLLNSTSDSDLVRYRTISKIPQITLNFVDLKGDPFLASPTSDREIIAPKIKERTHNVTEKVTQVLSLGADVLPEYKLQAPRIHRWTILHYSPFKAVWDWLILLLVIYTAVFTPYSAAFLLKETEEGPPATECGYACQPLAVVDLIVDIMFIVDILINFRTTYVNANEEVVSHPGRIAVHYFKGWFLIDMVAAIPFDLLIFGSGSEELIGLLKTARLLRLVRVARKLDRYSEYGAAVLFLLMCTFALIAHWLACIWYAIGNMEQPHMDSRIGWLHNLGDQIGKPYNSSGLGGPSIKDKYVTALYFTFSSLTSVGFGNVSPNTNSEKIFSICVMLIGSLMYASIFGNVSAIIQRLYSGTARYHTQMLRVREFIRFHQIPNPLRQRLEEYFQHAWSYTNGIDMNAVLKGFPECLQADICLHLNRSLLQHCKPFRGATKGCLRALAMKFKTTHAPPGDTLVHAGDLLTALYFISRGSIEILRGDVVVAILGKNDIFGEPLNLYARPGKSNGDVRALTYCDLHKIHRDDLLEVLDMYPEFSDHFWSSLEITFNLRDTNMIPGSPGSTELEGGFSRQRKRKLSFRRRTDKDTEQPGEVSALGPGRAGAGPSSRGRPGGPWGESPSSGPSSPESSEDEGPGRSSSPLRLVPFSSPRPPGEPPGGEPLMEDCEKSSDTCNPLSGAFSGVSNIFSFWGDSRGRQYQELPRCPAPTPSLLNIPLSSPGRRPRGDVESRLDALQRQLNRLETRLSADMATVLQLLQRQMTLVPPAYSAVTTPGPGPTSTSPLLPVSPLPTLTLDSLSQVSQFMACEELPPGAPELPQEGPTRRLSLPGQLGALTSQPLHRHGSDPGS

| Structure (SMILES) | hERG current change (%, negative = inhibition) at 10uM [%] |
| --- | --- |
| CC(C)(C)NC(=S)NNC(=O)[C@H]1C[C@@H]1c1ccccc1 | 11 |
| Cc1ccc(-c2nnc(-c3cc(C)on3)o2)cc1 | 19.6 |
| O=C(c1cccc(Cl)c1)N1CCN(Cc2ccccc2F)CC1 | 10.1 |
| COc1ccc(C(=O)C2CCCN(Cc3cccn3-c3cccnc3)C2)cc1OC (stereo not drawn) | -62.9 |
| CN(C)CCNC(=O)c1ccc2c(=O)n(Cc3ccc(Cl)cc3)c(=S)[nH]c2c1 | -27.8 |
| COc1ccccc1N1CCN(C(=O)c2sc3nc(-c4ccc(F)cc4)cn3c2C)CC1 | -34 |
| COc1ccc(OC)c(S(=O)(=O)N(C)CC(=O)N2CCOCC2)c1 | 11.3 |
| O=[n+]1c2c(n([O-])c3cc(Br)ccc31)CCC2 | -2.98 |
| CCn1c(SCc2ccccc2)nnc1-c1ccc(S(=O)(=O)N2CCCCC2)cc1 | -36.2 |
| O=C(CCC(=O)N(CC(=O)NC1CCCC1)Cc1ccccc1Cl)Nc1nccs1 | -16.1 |
| CCOc1ccc(CCNC(=O)CN(C)S(=O)(=O)c2cccs2)cc1OCC | 10.2 |
| Fc1ccc(Cn2nnnc2CN2CCN(C3CCCC3)CC2)cc1 | -49.1 |
| O=C(O)c1cc(-c2ccccc2)nn1CC1CC(c2cccnc2)=NO1 (stereo not drawn) | 6.86 |
| O=C(c1ccc(Oc2ccc([N+](=O)[O-])cc2)cc1)N1CCCCCC1 | -25.5 |
| Cc1ccc(-c2nc(P(=O)(c3ccccc3)c3ccccc3)c(N3CCOCC3)o2)cc1 | -38.3 |
| Cc1ccc(N2C(=O)N(CC(=O)Nc3cccc(Cl)c3)C(=O)C2C)cc1 (stereo not drawn) | -14.9 |
| COc1cccc(NC(=O)CSc2ccc(-c3ccco3)nn2)c1 | -48.1 |
| Nc1nc2ccccc2cc1S(=O)(=O)c1ccccc1 | 16 |
| CN(Cc1ccc(OCC(O)CN(C)Cc2ccccc2)cc1)Cc1nccn1C (stereo not drawn) | -4.14 |
| CCn1cc(C(=O)NCCCN2CC(C)CC(C)C2)c(=O)c2cc(S(=O)(=O)N(C)C)ccc21 (stereo not drawn) | -55.5 |
| CN(C)c1ccc(/C=C(\C#N)c2ccccn2)cc1 | -6.97 |

| Structure (SMILES) | hERG current change (%, negative = inhibition) at 10uM [%] |
| --- | --- |
| CCc1ccc(CNCc2ccc(F)cc2)cc1 | -21 |
| O=C(NCCSCc1ccccc1)c1ccc(C2SCC(=O)N2Cc2ccccc2)cc1 (stereo not drawn) | -8.07 |
| COc1cc2c(cc1OC)C(COc1ccc(F)cc1)N(C(C)=O)CC2 (stereo not drawn) | -11.9 |
| C=CCc1ccccc1OCC(O)CNC (stereo not drawn) | 12 |
| O=C(NC1CCCC1)c1cccc(Cl)c1 | 29.8 |
| COc1ccc(-c2nn(-c3ccccc3C)cc2CNCCc2cnc[nH]2)cc1F | -70.6 |
| OCCC1CN(Cc2cccn2-c2ccccn2)CCN1C1CCCCC1 (stereo not drawn) | -57.1 |
| Cc1cc2oc(=O)c(CC(=O)NCCCN(C)C)c(C)c2c2occ(C(C)(C)C)c12 | -69.1 |
| O=c1cccc2n1CC1CC2CN(S(=O)(=O)c2ccccc2)C1 (stereo not drawn) | -3.59 |
| O=C(NCc1ccccc1)c1onc(CSc2ccc(F)cc2)c1C(=O)NCCCN1CCOCC1 | -73.9 |
| CN(CC(=O)O/N=C(\N)c1ccccn1)S(=O)(=O)c1ccccc1 | -4.98 |
| C[C@@H](NCCc1ccc(O)cc1)[C@@H](O)c1ccc(O)cc1.Cl | -11.5 |
| COc1ccc(N2CCN(C(=O)COC(=O)c3ccc(-n4nc(C)cc4C)cc3)CC2)cc1 | -1.95 |
| CCCCN(C)CCNC(=O)C1CCN(S(=O)(=O)c2cccc3nsnc23)CC1 | -15.3 |
| COc1ccc(C(=O)N/C(=C/c2ccc(Cl)cc2)C(=O)NCc2ccncc2)cc1 | -65.4 |
| Nc1nnnn1CC(=O)OCc1cccc(Br)c1 | -13.8 |
| COC(=O)CCC(=O)N1CCCC(N2CCN(c3ccc(OC)cc3)CC2)C1 (stereo not drawn) | -1.47 |
| O=C(NCc1cccc(Cl)c1)c1ccc(CS(=O)Cc2ccc(Cl)cc2)o1 (stereo not drawn) | -62.1 |
| CCc1nnc(NC(=O)CN2CCN(Cc3ccc(F)cc3)CC2)s1 | -13.6 |
| Cl.OC(COc1cccc2ccccc12)CN1CCN(c2ccccn2)CC1 (stereo not drawn) | -49.2 |
| Cc1cc(C)nc(SCc2ccc(C(=O)N/N=C/c3ccc(C(=O)O)cc3)cc2)n1 | 28.6 |

| Structure (SMILES) | hERG current change (%, negative = inhibition) at 10uM [%] |
| --- | --- |
| CC(C)CN(C(=O)COC(=O)/C=C/c1ccccc1)C1CCS(=O)(=O)C1 (stereo not drawn) | -10.7 |
| Cc1ccccc1CN1CCN(CC(=O)NCc2ccccc2)CC1 | -22.8 |
| Cl.OC(COc1ccc(OCC(O)CN2CCCCCC2)cc1)CN1CCCCCC1 (stereo not drawn) | 9.75 |
| COc1cc(OC)c2c(-c3ccccc3)cc(=O)oc2c1C(CCN1CCCC(C)C1)c1ccc2c(c1)OCO2 (stereo not drawn) | -48.8 |
| O=C(Nc1nccs1)c1nc(-c2ccccc2)n(-c2ccccc2)n1 | 6.62 |
| O=C(C1CC(=O)N(c2ccc(Cl)cc2)C1)N1CCN(Cc2ccc3c(c2)OCO3)CC1 (stereo not drawn) | -67.7 |
| CCc1ccc(-c2cc(C(F)(F)F)n3nc(C(=O)Nc4cnn(Cc5ccccc5C)c4)cc3n2)s1 | 5.41 |
| CCOc1ccccc1NC(=O)Nc1ccsc1C(=O)OC | -62 |
| Cc1cc(C(F)F)n2ncc(C(=O)NC3CCCCCC3)c2n1 | -11.5 |
| O=C(CNC(=O)c1cccs1)OCC(=O)c1ccccc1 | 8.55 |
| COc1cc(-c2nnc3sc(C4CCCCC4)nn23)cc(OC)c1OC | -43.7 |
| O=C(c1ccc(Cl)cc1)N1CCN(C(=O)c2ccco2)CC1 | -21 |
| CC(=O)N1CCN(c2ccccc2NC(=O)COc2cc(C)cc(C)c2)CC1 | -52.4 |
| CCCCS(=O)(=O)N1CCC(C(=O)Oc2ccccc2OC)CC1 | -9.14 |
| CC(C)CCn1c(=O)c2ccccc2n2c(CCC(=O)NC3CCN(Cc4ccccc4)CC3)nnc12 | -49.6 |
| CCCc1cc(=O)oc2c(C)c(OCC(=O)Nc3cccnc3)ccc12 | -63.6 |
| CCN(CC(=O)NCc1ccc(Cl)cc1)C(=O)c1oc2ccccc2c1C | -54.5 |
| Cc1cc(C(=O)NCc2ccco2)sc1C | 16.2 |
| Cc1noc2ncnc(N3CCN(c4ccc(F)cc4)CC3)c12 | -38.3 |
| O=C(Nc1ccccc1)C1CC(=O)n2ncnc2N1 (stereo not drawn) | 6.48 |
| C/C(=N\NC(=O)CCc1ccccc1)c1ccc(Br)cc1 | 11 |
